High-throughput results: PubChem, National Center for Advancing Translational Sciences (NCATS)
Rows were chosen to be rich in hits. Some 13% of all compounds tested hit in one or more screens of this group.
CHX counter: affects cycloheximide protein synthesis inhibition readout, counter-screen; max response, %; hit rate 12% among 300,000; cell reporter, cycloheximide protein synthesis inhibition counterscreen; in the data active = max response mostly above about 13%, no sharp cut-off; inactive = mostly below about 14%; also: read at 38.3 µM for the half of the compounds with a filed dose; 0% is about no effect
Shiga toxin inh: Shiga toxin inhibition | Vero cells, Shiga toxin protein synthesis inhibition reporter | hit rate 9.2% among 290,000 | inhibition, % at 38.7 µM | AID 2315; in the data active = inhibition mostly above about 28%, no sharp cut-off; inactive = mostly below about 43%; also: 0% is about no effect
HCV inhibitor: inhibitors of hepatitis C virus infection | Huh7.5.1 HCVcc-Cre infection, luciferase reporter, 44 h | Potency, µM (highest dose often 41.8 µM), without a hit: at the highest dose activity change, negative = inhibition, most hits filed as inhibitors | hit rate 3.4% among 340,000 | AID 651820; active = well fitted inhibition curve with a large enough effect; inconclusive = small, poorly fitted or top-dose-only effect, or another doubt; inactive = no such curve, though single readings can be large or run the other way; also: potency is read from the fitted curve at half-maximal effect; % is scaled to controls: 0 for no effect and ±100 for the full control effect
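Compounds are dispensed onto cells plated 4 h earlier at 1,000 per well, with HCVcc-Cre virus (about 0.5 moi) added next. Following 44 h of culture, luminescent signal is measured for 15 sec after 15 min with substrate at room temperature.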
FMDV inh: blocks foot and mouth disease virus | FMDV antiviral cell-based qHTS | Potency, µM (top dose mostly 57.9 µM), for the others: at the highest dose activity change, negative = inhibition, usual class: inhibitors | hit rate 1.2% among 410,000 | AID 1159524; calls by dose curve; tested in HEK293T cells; also: read-out not given here; potency is read from the fitted curve at half-maximal effect; % is scaled to controls: 0 for no effect and ±100 for the full control effect; nearly all actives have a fitted effect of over 45% in size
MARV entry inh: inhibitors of Marburg virus binding or cell entry | Marburg virus pseudotyped entry inhibition, cell reporter | Potency, µM (top dose mostly 37.8 µM), for inactives: top-dose activity change, negative = inhibition, hits mostly inhibitors | hit rate 1.8% among 300,000 | AID 540276; calls by dose curve; tested in HEK293 cells; also: potency is read from the fitted curve at half-maximal effect; % is scaled to controls: 0 for no effect and ±100 for the full control effect
LASV entry inh: Lassa virus entry inhibition. Potency, µM (titrated, usually from 37.9 µM), for inactives: at the top dose activity change, negative = inhibition, usual class: inhibitors. hit rate 1.2% among 300,000. AID 540256. Lassa virus pseudotype entry inhibition, cell reporter; calls by dose curve; tested in HEK293 cells; also: potency is read from the fitted curve at half-maximal effect; % is scaled to controls: 0 for no effect and ±100 for the full control effect; nearly all actives have a fitted effect of over 50% in size
An asterisk follows results filed as active; ? = inconclusive; / = no result shown; [ ] = remark or other dose.

SMILES	CHX counter	Shiga toxin inh	HCV inhibitor	FMDV inh	MARV entry inh	LASV entry inh
COCc1cc(C)nc(OCC(=O)N/N=C\c2cc(C)n(-c3cccc(C(F)(F)F)c3)c2C)c1C#N	-4.0	-19.4	2.1%	0.0%	-16.9%	-15.2%
Cc1occc1C(=O)N/N=C/C=C/c1ccc(N(C)C)cc1	52.5*	79.4*	?	34.0%	/	/
CSc1ccccc1NC(=O)COc1ccc(Cl)cc1C	40.2*	48.4*	?	-9.4%	17.0%	14.8%
CSc1nc(N(C)NC(=O)c2ccc(F)cc2)c2ccccc2n1	-1.7	-13.3	?	-5.3%	1.26µM*	?
COc1ccc(NC(=O)CN2CCC(Cc3ccccc3)CC2)cc1S(=O)(=O)N1CCOCC1	1.1	-5.4	?	-8.0%	?	-1.6%
COc1ccc2oc(=O)c(-c3nc(C)cs3)cc2c1	31.8*	44.6*	-8.7%	36.7%	-15.0%	-5.8%
COc1ccc(NC(=O)/C(C#N)=C/c2ccc(C)o2)cc1	/	/	/	1.4%	/	-9.8%[46.1 µM]
N=C1/C(=C/c2cccs2)C(=O)N=C2SN=C(SCc3ccccc3)N12	26.4*	37.4*	-19.5%	1.5%	-2.7%	-0.7%
Cc1nc2ccccn2c1C(=O)NC1CCCc2ccccc21 (configuration not stated)	-1.5	2.5	7.08µM*	?	/	/
O=C(N/N=C/c1c(O)n(CCc2ccccc2)c(=O)[nH]c1=O)c1ccncc1	-6.8	-14.8	17.3%	-10.6%	4.2%	11.2%
O=C(Nc1ccc(Oc2cccnc2)cc1)C1CCN(Cc2cc(Cl)ccc2O)CC1	10.1	22.6	?	7.94µM*	/	/
COC(=O)c1ccc(C(=O)N2CCCC(CNC(=O)c3ccc(F)cc3)C2)cc1 (configuration not stated)	2.6	-4.1	12.7%	-23.6%	/	/
COc1ccc(/C=N/NC(=O)c2nc(-c3ccccc3)cc(-c3ccccc3)n2)cc1	-3.7	-20.0	10µM*	-8.0%	?	?
O=C(CCC(=O)N1CCOc2ccccc21)NC1CCCCCC1	6.6*	12.6	0.5%	7.3%	/	/
CN(CC(=O)Nc1ccc(Cl)c(C(F)(F)F)c1)C(=O)c1cc(-c2ccncc2)nc2ccccc12	/	/	?	28.2µM*	?	-17.0%[46.1 µM]
Cc1ccc(SCc2cc(=O)n3[nH]c(C)nc3n2)cc1	-0.9	-7.2	6.9%	6.4%	-2.2%	22.3%
Nc1ccc(Oc2ccccc2-c2ccccc2)cc1	/	/	-5.7%	7.94µM*	5.62µM*	5.62µM*
CCOC(=O)c1ccc(NS(=O)(=O)N2CCCCCC2)cc1	32.2*	73.8*	-27.6%	16.5%	19.5%	?
COC(=O)C1=C(c2cccc(C#N)c2)C[C@@H]2CC[C@H]1N2C(=O)N1CCOCC1	/	/	-9.9%	-17.0%	/	/
CCOC(=O)Cn1c(CN2CCN(c3ccc(OC)cc3)CC2)nc2c1c(=O)[nH]c(=O)n2C	/	/	/	7.4%	-0.7%[46.1 µM]	-2.2%[46.1 µM]
N#C/C(=C\c1cn(CCOc2ccccc2)c2ccccc12)C(=O)NCc1ccco1	16.0*	12.9	-0.6%	?	-38.5%	0.3%
CCN(CC)S(=O)(=O)c1cccc(C(=O)OCC(=O)Nc2ccc3c(c2)c2ccccc2n3CC)c1	-4.1	15.4	?	-15.1%	18.5%	-23.1%
COCc1cc(C)nc2sc(C(=O)N3CCN(c4ccccc4)CC3)c(N)c12	3.4	17.6	-21.6%	-15.8%	/	/
CC1(C)CC(=O)C(C=Nc2ccc3c(c2)OCO3)=C(O)C1	39.1*	81.4*	4.0%	60.2%	2.4%	-18.9%
COc1ccccc1NCC(=O)NN=C1CCS(=O)(=O)c2ccc(F)cc21	/	/	-16.0%	-18.8%	?	6.5%
SMILES	CHX counter	Shiga toxin inh	HCV inhibitor	FMDV inh	MARV entry inh	LASV entry inh
COc1ccccc1CC(=O)N1CCC(CCC(=O)NC2CC2)CC1	-2.1	6.8	-1.4%	20.2%	-7.2%[46.1 µM]	-2.0%[46.1 µM]
CCN(CC)C(=O)C1CCN(S(=O)(=O)c2ccc3c(c2)CCCN3C(=O)C2CCC2)CC1	2.1	-5.2	-16.8%	0.0%	-5.6%[46.1 µM]	?
CCn1c2ccccc2c2cc(/C=N/n3c(-c4cc(C)[nH]n4)n[nH]c3=S)ccc21	1.5	13.3	?	0.0%	5.01µM*	?
O=C(CCCn1c(=S)[nH]c2ccccc2c1=O)NCc1ccco1	-2.6	21.7	-3.0%	-1.9%	-0.3%	-1.5%
CC(C)CCNC(=O)c1cccc(S(=O)(=O)N2CCc3ccccc32)c1	-1.2	-15.2	?	3.3%	?	3.98µM*
COc1ccc(N(CC(=O)Nc2ccc(Cl)cc2C)S(=O)(=O)c2ccccc2)c(OC)c1	/	/	/	-10.4%	?	?
O=C(O)c1cc(-c2ccc3c(c2)OCCO3)n[nH]1	-2.0	-13.1	21.3%	-9.9%	?	6.1%
COc1ccc(NC(=O)c2cc(=O)c3ccccc3o2)cc1Cl	5.8	/	9.0%	11.6%	?	9.1%
CSC1=NSC2=NC(=O)/C(=C\c3cccs3)C(=N)N12	42.4*	41.9*	-28.1%	-54.6%	?	?
COc1ccc(Cl)cc1NC(=O)c1c(NCc2sccc2C)sc2c1CCCC2	11.7	8.8	/	-18.1%	/	4.1%[46.1 µM]
O=C(NC1CCCc2ccccc21)c1ccccn1 (configuration not stated)	-1.2	8.2	7.7%	4.5%	-15.0%	6.6%
CCOC(=O)c1ccc(S(=O)(=O)NNC(=O)COc2ccccc2C)cc1	-3.6	-3.5	2.4%	-4.0%	?	-16.2%
CCOc1ccc(CCNC(=O)CN2CCN(Cc3ccc(F)cc3)C2=O)cc1OCC	-0.6	-3.3	?	-20.2%	1.8%	-0.6%
C=CCn1c(NCc2cc(Cl)ccc2O)nc2ccccc21	0.7	-5.6	?	22.6%	?	?
COc1ccc2c(c1)Sc1ccccc1N2CCN(C)C	-1.6	-12.6	?	-11.7%	11.2µM*	?
O=C1C2C3C=CC(C3)C2C(=O)N1c1ccc2c(c1)CCC2 (configuration not stated)	-3.0	-1.8	6.2%	10.0%	14.4%	16.0%
O=c1ccc2cc(S(=O)(=O)Nc3ccc(F)c(Cl)c3)ccc2[nH]1	/	/	/	58.3%	/	-26.2%[46.1 µM]
Cc1cccc(OCCCC(=O)NNC(=O)c2cccc(N(C)C)c2)c1	/	/	6.3%	25.7%	38.1%	10.7%
COc1ccc(-c2cc([C@H]3[C@@H]4C=CCC[C@@]4(C)C(=O)N3Cc3ccccc3)ccc2F)cc1OC	-3.3	-0.6	10µM*	?	/	/
Cc1ccc(NC(=O)c2ccc3c(c2)C(=O)N(c2cc(C)ccc2C)C3=O)nc1	28.7*	68.2*	8.2%	28.8%	/	/
CCn1c(SCC(=O)c2cccs2)nnc1-c1ccco1	39.3*	86.6*	-15.4%	58.0%	8.4%	?
CCC(C)(C)n1nnnc1CN1CCN(C(c2ccccc2)c2ccccc2)CC1	-2.0	10.2	?	?	-29.7%	13µM*
